Laboratory results as given in PubChem BioAssay (NCI).
This is part of a sample that, as a whole, favours compounds with a hit. Of some 83,000 tested, about 20% had one in any assay.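 96-well plates, one dose, 48 hours. Percent growth reported; active if below 10.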 A number with no mark means an inactive call. Calls of active or inactive are those of the source.

How the values were obtained:
Assay in all cases: NCI-60 one-dose screen, 48 h (100 = growth as untreated, 0 = no growth, -100 = all killed)
Settings in all cases: 10 µM unless noted
HCT-15 colon = tested on: HCT-15 colon
HT29 colon = tested on: HT29 colon
SNB-75 CNS = tested on: SNB-75 CNS
SNB-19 CNS = tested on: SNB-19 CNS
U251 CNS = tested on: U251 CNS
PC-3 prostate = tested on: PC-3 prostate
SK-MEL-5 melanoma = tested on: SK-MEL-5 melanoma
UACC-62 melanoma = tested on: UACC-62 melanoma
LOX IMVI melanoma = tested on: LOX IMVI melanoma
SK-MEL-28 melanoma = tested on: SK-MEL-28 melanoma
SK-MEL-2 melanoma = tested on: SK-MEL-2 melanoma
EKVX NSCLC = tested on: EKVX NSCLC
SN12C renal = tested on: SN12C renal
UO-31 renal = tested on: UO-31 renal
TK-10 renal = tested on: TK-10 renal
ACHN renal = tested on: ACHN renal
CAKI-1 renal = tested on: CAKI-1 renal
A498 renal = tested on: A498 renal
CCRF-CEM leukemia = tested on: CCRF-CEM leukemia
MOLT-4 leukemia = tested on: MOLT-4 leukemia

SMILES | growth (HCT-15 colon) | growth (HT29 colon) | growth (SNB-75 CNS) | growth (SNB-19 CNS) | growth (U251 CNS) | growth (PC-3 prostate) | growth (SK-MEL-5 melanoma) | growth (UACC-62 melanoma) | growth (LOX IMVI melanoma) | growth (SK-MEL-28 melanoma) | growth (SK-MEL-2 melanoma) | growth (EKVX NSCLC) | growth (SN12C renal) | growth (UO-31 renal) | growth (TK-10 renal) | growth (ACHN renal) | growth (CAKI-1 renal) | growth (A498 renal) | growth (CCRF-CEM leukemia) | growth (MOLT-4 leukemia)
O=S(=O)(NCCCNc1cc(-c2cn(-c3ccccc3)nc2-c2cccc(O)c2)ccn1)c1cccc(F)c1 | 9.95% (active) | 8.11% (active) | 49.5% | 81.6% | 40.1% | 15.5% | 20% | 50.5% | 13.7% | 44.3% | 66.3% | 39% | 65.9% | 35.6% | 58.9% | 43.7% | 41% | 46.6% | 36.3% | 31%
Cc1sc2nc(CSc3nnc(-c4ccco4)o3)[nH]c(=O)c2c1C | 90.7% | 118% | 108% | 106% | 88% | 102% | 97.5% | 108% | 99.2% | 110% | 96.4% | 110% | 114% | 106% | 189% | 93.8% | 99.9% | 110% | 64.3% | 48.7%
Cc1ccc2nc(-c3c(N)n[nH]c3CCCO)[nH]c(=O)c2c1 | 106% | 104% | 91% | 106% | 105% | 92.3% | 105% | 100% | 101% | 115% | 108% | 103% | 104% | 63.9% | 109% | 115% | 112% | 100% | 91.8% | 95.7%
COc1ccc(Cl)cc1NC(N)=S | 103% | 98.7% | 86.6% | 111% | 97.7% | 93% | 104% | 102% | 96.7% | 108% | 107% | 105% | 105% | 97% | 89.5% | 110% | 97.3% | 95.9% | 105% | 99.7%
CC1CCc2c(sc(NC(=O)CSc3nnc4ccccn34)c2C(N)=O)C1 (stereo not given) | 106% | 117% | 104% | 115% | 108% | 106% | 99.3% | 101% | 90.5% | 137% | 48.4% | 150% | 102% | 110% | 179% | 96.7% | 95.7% | 133% | 101% | 108%
COc1ccc2c(c1)C(C)Cc1c(N(C)C)ncnc1N2C (stereo not given) | 23.7% | 11.6% | 14.3% | 40.5% | 28% | 26.4% | 19.4% | 27.6% | 42.4% | 59.3% | 32.9% | 41.2% | 43.6% | 56.6% | 29.9% | 46.8% | 37.6% | 2.02% (active) | 18.6% | 33.1%
O=S(=O)(NCCCNc1cc(-c2cn(-c3ccccc3)nc2-c2cccc(O)c2)ccn1)c1cccc2ccccc12 | 1.39% (active) | -9.29% (active) | 28.1% | 64.2% | 35.2% | 18.5% | 14.2% | 34.5% | 10.3% | 4.71% (active) | 62.4% | 37.5% | 51.4% | 20.6% | 66.3% | 29.8% | 28.7% | 43.6% | 26% | 13.6%
COC(=O)c1ccc(C)cc1 | 105% | 98.6% | 89.2% | 115% | 94.9% | 97.5% | 103% | 106% | 99.5% | 113% | 106% | 98.3% | 107% | 101% | -16.3% (active) | 116% | 97% | 79.9% | 101% | 103%
c1cncc(CNc2ccccc2-c2nnc(Nc3ccc4c(c3)OCCO4)o2)c1 | 19% | 2.31% (active) | 33.1% | 38.1% | 30.8% | 36.5% | -9.92% (active) | 39.8% | 27.1% | 68.9% | 15.8% | 49.8% | 37.7% | 47.1% | 63.1% | 40.4% | 34.3% | 11.3% | 14% | 22.1%
C[N+](C)(C)c1ccc(CC2c3ccccc3-c3ccccc32)cc1 | 98.1% | 65.9% | -3.78% (active) | 23.2% | 19.3% | 56.1% | 77.1% | 81.5% | 86.3% | 81.3% | 81.5% | 71.2% | 21.3% | 90.9% | 93.3% | 99.9% | 86.8% | 70.5% | 69.9% | 76.4%
O=C1CCC(=O)N1Cc1ccccc1 | 99.9% | 101% | 80.4% | 110% | 101% | 100% | 102% | 104% | 90.5% | 101% | 95.1% | 97.3% | 104% | 98.1% | 92.2% | 101% | 94.2% | 85.8% | 108% | 101%
COc1cc(C2CC(c3c(C)[n+]([O-])c4ccccc4[n+]3[O-])=NN2)cc(OC)c1OC (stereo not given) | 97.3% | 120% | 99.4% | 101% | 99.6% | 102% | 96% | 105% | 98% | 116% | 96.4% | 123% | 94.4% | 94.6% | 122% | 103% | 106% | 97.5% | 87.5% | 94.4%
O=c1[nH]c(CN2CCN(c3ccccc3F)CC2)nc2sc3c(c12)CCC3 | 112% | 106% | 87.8% | 106% | 104% | 102% | 107% | 91.9% | 99.2% | 117% | 87.6% | 100% | 99.7% | 95.2% | -3.37% (active) | 113% | 122% | 93% | 100% | 99.8%
O=C1CCCCN1CCCCC#Cc1ccccc1C#Cc1ccccn1 | 94.7% | 88.6% | 91.9% | 108% | 88.9% | 95.1% | 98.2% | 83.9% | 96.8% | 110% | 64.5% | 106% | 106% | 42.2% | 136% | 86.4% | 121% | 114% | 74% | 94.9%
COC(=O)CCCCN=Cc1c(O)c(O)c(C(C)C)c2cc(C)c(-c3c(C)cc4c(C(C)C)c(O)c(O)c(C=NCCCCC(=O)OC)c4c3O)c(O)c12 | 11.1% | 4.56% (active) | 42.6% | 17.6% | 11.1% | 12.1% | 28.6% | 33.5% | 17.4% | 31.1% | 17.3% | 14.4% | 16.1% | 14.7% | 12.6% | 13.4% | 50.8% | 12.2% | 18.4% | 14.4%
Cc1oc2ncnc(Nc3ccccc3)c2c1C(=O)NCCO | 98.1% | 106% | 90.7% | 93.9% | 102% | 107% | 97.5% | 86.2% | 95.4% | 98.9% | 113% | 97.6% | 93.2% | 87.7% | 122% | 91.8% | 90.8% | 78.2% | 97.4% | -0.282% (active)
